Assay outcomes from PubChem.
TrxR1 substrate: is turned over as a substrate by rat TrxR1; O89049; purified TrxR1 substrate turnover, NADPH consumption readout; Potency, µM (titrated, usually from 114 µM), without a hit: top-dose activity change, negative = substrate turnover; 390,000 tested, 0.01% active; AID 588456; also: % is scaled to controls: 0 for no effect and ±100 for the full control effect; nearly all actives have a fitted effect of over 50% in size
Target sequence (O89049 whole entry, looked up): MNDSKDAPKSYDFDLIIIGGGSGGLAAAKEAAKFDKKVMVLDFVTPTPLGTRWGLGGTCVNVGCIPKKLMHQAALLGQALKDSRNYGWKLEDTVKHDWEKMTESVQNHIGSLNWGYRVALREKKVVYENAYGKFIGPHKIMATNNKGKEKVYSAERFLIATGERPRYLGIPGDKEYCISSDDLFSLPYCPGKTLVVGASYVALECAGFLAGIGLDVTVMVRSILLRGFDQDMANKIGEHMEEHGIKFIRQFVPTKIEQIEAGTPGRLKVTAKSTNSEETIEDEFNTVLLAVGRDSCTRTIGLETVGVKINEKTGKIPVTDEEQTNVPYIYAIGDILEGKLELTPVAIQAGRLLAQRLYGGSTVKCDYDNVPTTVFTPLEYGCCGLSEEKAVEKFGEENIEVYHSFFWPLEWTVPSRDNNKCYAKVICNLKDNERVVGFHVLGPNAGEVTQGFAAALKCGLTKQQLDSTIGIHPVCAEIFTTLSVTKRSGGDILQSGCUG
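Rat TrxR1, dispensed at 90 nM, was prereduced with 400 uM NADPH (final) for 5 min at ~22 deg C, then incubated with compound 15 min before 400 uM selenite. A first-read NADPH fluorescence drop versus no-compound background flagged substrates.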
Mito fusion yeast: blocks mitochondrial division or promotes mitochondrial fusion; S. cerevisiae fusion-defective mutant growth rescue, CellTiterGlo 48 h; Potency, µM (series often up to 46.1 µM), for the others: at the highest dose growth rescue (activation), actives largely listed as activators; 320,000 tested, 0.23% active; AID 485298; also: % of control where 0% means no effect; nearly all actives have a fitted effect of over 45% in size
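Luminescent cell viability in 1536-well qHTS format served as the measure of rescued growth in ts fusion-mutant S. cerevisiae cultured on non-fermentable YPEG for 48 hours at 37C.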
TrxR1 inh: blocks rat thioredoxin reductase 1; AID 588453; recombinant rTrxR1, NADPH fluorescence consumption, selenite substrate; O89049; 390,000 tested, 1% active; Potency, µM (titrated, usually from 114 µM), for the others: top-dose activity change, negative = inhibition, most hits filed as inhibitors; also: % is scaled to controls: 0 for no effect and ±100 for the full control effect; nearly all actives have a fitted effect of over 65% in size
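Rat TrxR1 (90 nM in the dispensed reagent) was pre-reduced with 400 uM NADPH for 5 min at room temperature, then incubated with compound for 15 min. After 400 uM selenite was added, NADPH fluorescence (Ex 340/Em 450 nm) was followed for 8 min.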
mIDH1 inhibitor: inhibitors of human mutant IDH1 R132H. Potency, µM (doses to about 76.6 µM), inactives show at the top dose activity change, negative = inhibition, most hits filed as inhibitors. AID 602179. 390,000 tested, 0.093% active. O75874. IDH1-R132H enzyme, NADPH consumption, diaphorase/resazurin fluorescence; also: % is scaled to controls: 0 for no effect and ±100 for the full control effect; nearly all actives have a fitted effect of over 65% in size
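IDH1-R132H (0.5 ug/mL dispensed) in pH 7.5 Tris buffer was preincubated 30 min with compound, then given a substrate mix of 0.016 mM NADPH and 2 mM alpha-KG for 80 min at room temperature; remaining NADPH was read by diaphorase/resazurin fluorescence.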
A549 tox: counter-screen for Nrf2 inhibitors: cytotoxicity in A549 cells; A549 ARE-Fluc cells, CellTiter-Fluor viability, 18-24 h; Potency, µM (titrated, usually from 46 µM), for the others: top-dose activity change, negative = cytotoxicity, actives largely listed as inhibitors; 390,000 tested, 0.16% active; AID 504648; also: % is scaled to controls: 0 for no effect and ±100 for the full control effect
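A549 ARE_Fluc cells in 5% FBS OPTI-MEM were exposed to compounds in concentration-response for 18-24 h at 37 deg C. Viability was read by CellTiter-Fluor fluorescence (Ex 405/Em 525) after 30 min, before the luciferase read.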
Nrf2 inh: Nrf2 pathway inhibition | A549 ARE-Fluc reporter, luciferase luminescence, 18-24 h | Potency, µM (highest dose often 46 µM), inactives show at the top dose activity change, negative = inhibition, actives largely listed as inhibitors | 360,000 tested, 2.1% active; also: % is scaled to controls: 0 for no effect and ±100 for the full control effect; nearly all actives have a fitted effect of over 60% in size
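Quantitative HTS in A549 cells stably bearing an antioxidant response element-firefly luciferase construct. Inhibition of Nrf2-driven transcription was scored by luminescence after 18-24 h of compound exposure at 37 °C.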
Active calls of the source: *; u = inconclusive; x = no result shown; [ ] = another dose, or the depositor's remark. This is a sample that favours compounds with a hit; in the whole collection about 3.1% have one here. Calls follow the shape of the dose curve; as a rule, active = well fitted curve in the direction sought with a large enough effect; inconclusive = small, poorly fitted or top-dose-only effect, or another doubt; inactive = no such curve, though single readings can be large; an effect the other way counts as inactive or inconclusive. Potency is read from the fitted curve at half-maximal effect.

SMILES	TrxR1 substrate	Mito fusion yeast	TrxR1 inh	mIDH1 inhibitor	A549 tox	Nrf2 inh
COc1ccccc1C(=O)NCCC(=O)Nc1ccc(S(=O)(=O)N2CC(C)CC(C)C2)cc1 (centres undefined)	-7%	-7%	1%	4%	-6%	13µM*
O=C(Nc1ccccc1)c1ccc(S(=O)(=O)Nc2cccc(O)c2)cc1	3%	-1%	23%	0%	-1%	u
Cc1ccc2c(c1)C1(C(=O)N2C)N2CC3(C)CN1CC(C)(C2)C3=O (centres undefined)	0%	2%	28%	3%	16%	10%
CC1(C)CC(=O)C2=C(C1)N(c1cccnc1)C(N)=C(C#N)C2c1cccs1 (centres undefined)	-3%	2%	u	3%	-20%	-25%
COc1ccc(-n2cccc2/C=C/[N+](=O)[O-])cc1	3%	-8%	10µM*	9%	-4%	3%
c1ccc(-c2nc(NCc3ccco3)c3ccccc3n2)nc1	-5%	0%	u	1%	-26%	21µM*
O=c1[nH]nc(Cc2ccc(-c3cccc(Cl)c3)o2)c2ccccc12	1%[57.1 µM]	-5%	-1%[57.1 µM]	6%	-17%	21µM*
C=CCC[C@H](Cc1ccc(F)cc1)C(=O)OC[C@@H](Cc1c[nH]c2ccccc12)NC(=O)[C@H](CC=C)CC(=O)N(CCO)Cc1ccccc1	-5%	x	29%	-2%	u	21µM*
CC(=O)N1CCCc2cc(S(=O)(=O)N3CCC(C(=O)NCc4ccccc4Cl)CC3)ccc21	2%[57.1 µM]	x	16%[57.1 µM]	0%	-3%	x
O=C(N/N=C/c1ccc(N2CCCCC2)o1)c1ccccc1	-3%	-3%	2.8µM*	7%	3%	8%
O=C(CC(C(=O)O)n1ccnc1)c1ccc(Cl)cc1 (centres undefined)	1%	x	1.8µM*	x	x	x
Cc1ccc(CNC(=O)c2nc(SCc3ccc(F)cc3)ncc2Cl)cc1	-3%	x	13%	-8%	3%	-23%
CC1CCN(CC[S-])CC1.O.O.[Cl][Pt]	-7%	x	1.4µM*	x	x	x
CCOc1ccc(Nc2oc(-c3cccs3)nc2C#N)cc1	56%	3%	24%	-2%	-20%	16µM*
S=C(NCC1CCCO1)N1CCN(c2nc(-c3ccc(Cl)cc3)cs2)CC1 (centres undefined)	6%[57.1 µM]	20%	32%[57.1 µM]	0%	u	16µM*
O=[N+]([O-])c1ccc(N/N=C2\CC3CC=CC23)cc1 (centres undefined)	-19%	-5%	-27%	2%	u	u
Cc1ccc(OCCCC(=O)Nc2sc3c(c2C(N)=O)CCC(C)C3)cc1 (centres undefined)	14%	x	-5%	15%	-8%	-21%
O=C(Nc1ccccc1)Nc1nc(Nc2cc(F)cc(F)c2)nc(NC2CCCC2)n1	x	x	x	x	-5%	-23%
CC(=O)N1c2ccc(S(=O)(=O)N3CCOCC3)cc2CC1C (centres undefined)	5%	6%	18%	0%	0%	12%
CC(=O)Nc1ccc(S(=O)(=O)N2CCN(c3cc4c(cc3[N+](=O)[O-])n(C)c(=O)n4C)CC2)cc1	-1%	0%	6%	-5%	4%	16µM*
O=C(NC(=S)Nc1ccc(N2CCCCC2)c(Cl)c1)c1ccc2c(c1)OCCO2	-8%	2%	-24%	4%	-7%	9.2µM*
COc1cccc(-c2cc(C(=O)N3CCN(C(=O)c4ccco4)CC3)on2)c1	5%	-3%	79µM*	8%	17%	39%
CCN(CC)S(=O)(=O)c1ccc2c(c1)N(CC(=O)Nc1cccc(C)c1C)C(=O)C1CCCN21 (centres undefined)	2%[57.1 µM]	x	7%[57.1 µM]	14%	8%	25%
CCOC(=O)c1ccc(NC(=O)CSc2nc(=O)n(CCN3CCOCC3)c3c2CCC3)cc1	12%	-2%	25%	10%	0%	18µM*
Cc1ccc(Cn2c(C)c(CNCc3ccccc3F)c(C(=O)O)c2C)cc1	-1%	x	1%	0%	2%	9%
SMILES	TrxR1 substrate	Mito fusion yeast	TrxR1 inh	mIDH1 inhibitor	A549 tox	Nrf2 inh
COc1ccc(-c2cc(=O)c3c(OC)c(OC)c(OC)c(OC)c3o2)cc1OC	-4%	-1%	-21%	5%	u	2%
Cc1ccc(-n2nc3c(=O)n(CC(=O)NC(C)CCc4ccccc4)nc(C)c3c2C)cc1 (centres undefined)	-3%	2%	21%	-4%	-13%	5.2µM*
Cc1ccnc2c(Cl)cccc12	4%	x	24%	x	x	x
CCOC(=O)c1sc2nc(C)nc(NCc3ccc(Cl)cc3)c2c1C	36%	-21%	20%[57.1 µM]	-3%	-17%	18µM*
COc1ccc(OCC(=O)OCc2cc(=O)n3cc(C)sc3n2)cc1	-5%[57.1 µM]	x	-6%[57.1 µM]	1%	11%	15%
CC(C)c1ccc(NCCC(=O)c2ccc(Br)cc2)cc1	-7%	-2%	56µM*	0%	2%	-10%
CC1CCC2(C1)N=C(Nc1nc3ccccc3o1)NC1=C2C(=O)CCC1 (centres undefined)	x	x	x	x	-4%	-8%
CC(CNC(=O)c1cc(-c2ccccc2)n[nH]1)c1ccccc1 (centres undefined)	-9%	x	-7%	0%	-9%	u
O=C(O)c1cccc(N2C(=O)c3cc([N+](=O)[O-])cc4cc([N+](=O)[O-])cc(c34)C2=O)c1	-17%	-4%	11µM*	0%	0%	u
Cc1ccc(S(=O)(=O)/N=C(/Nc2ccccc2C)c2ccccc2)cc1	8%[57.1 µM]	x	9%[57.1 µM]	6%	0%	-7%
O=C1CC(NS(=O)(=O)c2ccc([N+](=O)[O-])cc2)CN1c1ccc(Cl)cc1 (centres undefined)	-18%	-4%	50µM*	5%	1%	-6%
CCNc1nc(NCc2ccccc2)nc(SCC(=O)Nc2ccccc2)n1	-7%	9%	-4%	-4%	-16%	23µM*
O=C1CSC(=S)N1/N=C/c1ccc2c(c1)OCCO2	4%	13%	79µM*	0%	-9%	u
O=[N+]([O-])c1c(NCCCO)cc(Sc2ccc(Cl)cc2)c2nonc12	-5%	15%	2.8µM*	-1%	-19%	3%
COc1ccc(CCC(=O)OCC(=O)c2c(N)n(CC(C)C)c(=O)n(C)c2=O)cc1	-7%	-1%	0%	0%	-11%	23µM*
Cc1nnc(NC(=O)c2ccc(S(=O)(=O)N(C)Cc3ccccc3)cc2)o1	-6%	-3%	11%	-1%	-23%	18µM*
Cc1ccc(NC(=O)COc2ncnc3ccccc23)cc1S(=O)(=O)N1CCOCC1	-4%	0%	5%	5%	-1%	4%
CCn1c2ccccc2c2cc(Nc3cc(C)nc4ncnn34)ccc21	-1%	16µM*	10%	u	-21%	u
Cc1cccc(NS(=O)(=O)c2ccc3c(c2)CCN3C(=O)C2CCC2)c1	-7%	x	-18%	-3%	-17%	15µM*
O=C(N/N=C/C=C/c1ccco1)c1ccncc1	-14%	-1%	40µM*	-3%	0%	25%
COc1cc(NC(=O)C(OC(=O)CNC(=O)c2ccccc2)c2ccccc2)cc(C(F)(F)F)c1 (centres undefined)	x	x	x	x	-1%	-7%
